CYP2C19 inh: blockers of cytochrome P450 2C19 activity – biochemical, luminescence, ADME assay, primary screen; CYP2C19 Supersomes, luciferin-H EGE luminescence, 30 min; inhibition, % at 5 µM; AID 778, 2007; 96,000 tested, 21% active;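 active means CYP2C19 inhibition above a set limit at 5 µM in the primary screen, cut at about 50% in these data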;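 further: plate controls were negative control wells for no effect and 2.5 mM tranylcypromine positive control for full effect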
cytoskel mod: modifiers of F-actin cytoskeleton organization, primary screen, imaging, HUVEC, phalloidin staining, high-content imaging. HUVEC TNFa F-actin phalloidin imaging. inhibition, % at 2 µM. 91,000 tested, 0.18% active. AID 836, 2007;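 active means inhibition above the batch mean plus 3 SD and confirmed as a hit by visual image inspection, cut at about 30% in these data, passing the limit was not always enough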
CYP2C19 act: human CYP2C19 activators, primary screen, biochemical, luminescence. recombinant CYP2C19, luciferin-H EGE luminescence; hits give high values; 0 = fully inhibited enzyme, 1 = untreated enzyme. 96,000 tested, under 10 active. AID 1025, 2008. activation factor at 5 µM. Cytochrome P450 2C19 (Homo sapiens), P33261;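 active means activation factor of at least 2 at 5 µM in the primary screen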;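 further: 0 = wells with 2.5 mM tranylcypromine and 1 = vehicle-only wells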
CYP2C9 inh: blockers of cytochrome P450 2C9 activity – biochemical, luminescence, ADME assay, primary screen; CYP2C9 Supersomes, luciferin-H conversion; inhibition, % at 5 µM; 96,000 tested, 20% active; P11712;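 active means blocking of liver enzyme CYP2C9 beyond about 50% at 5 µM, limit read from the data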
Target sequence (P11712 whole entry, looked up): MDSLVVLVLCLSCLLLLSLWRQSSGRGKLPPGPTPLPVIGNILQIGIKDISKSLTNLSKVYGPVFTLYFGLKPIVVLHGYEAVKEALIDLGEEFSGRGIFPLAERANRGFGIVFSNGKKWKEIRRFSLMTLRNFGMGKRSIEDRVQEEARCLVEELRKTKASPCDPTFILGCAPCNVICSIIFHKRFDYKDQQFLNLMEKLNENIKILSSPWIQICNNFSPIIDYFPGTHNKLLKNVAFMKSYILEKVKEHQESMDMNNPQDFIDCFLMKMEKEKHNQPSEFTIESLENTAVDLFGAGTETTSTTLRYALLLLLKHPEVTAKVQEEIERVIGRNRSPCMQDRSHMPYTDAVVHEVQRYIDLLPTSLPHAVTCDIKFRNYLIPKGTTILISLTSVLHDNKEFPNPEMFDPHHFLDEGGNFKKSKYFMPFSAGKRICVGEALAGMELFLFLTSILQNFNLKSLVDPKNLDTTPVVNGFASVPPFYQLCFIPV
CYP2C9 activ: human CYP2C9 activators, primary screen, biochemical, luminescence. Cytochrome P450 2C9 (Homo sapiens), P11712. recombinant CYP2C9, luciferin-H conversion; hits give high values; factor 1 = untreated enzyme, 0 = blocked. activation factor at 5 µM. 96,000 tested, 1.4% active. AID 1024, 2008;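 active means activation factor of 2 or more for CYP2C9 at a 5 µM dose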;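 further: 0 = sulfaphenazole-blocked wells and 1 = vehicle-only wells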
E-sel TNF inh: E-selectin induction blockers in HUVEC – imaging, immunofluorescence, high content, primary screen; HUVEC TNFa-induced E-selectin immunofluorescence; AID 1246, 2008; 120,000 tested, 0.71% active; inhibition, % at 2 µM;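 active means inhibition above the batch mean plus 3 SD, and confirmed as a hit on visual image review, cut at about 43% in these data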;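 further: 0% = TNF-stimulated DMSO wells and 100% = unstimulated control wells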
* = called active by the depositor. Rows were chosen to be rich in hits. Some 22% of all compounds tested hit in one or more screens of this group.

How did O=C(COC(=O)c1cccnc1Nc1ccccc1F)NCCN1C(=O)CSC1=O do in these assays?
CYP2C19 inh: 84*; cytoskel mod: -15; CYP2C19 act: 0.2; CYP2C9 inh: 17; CYP2C9 activ: 0.8; E-sel TNF inh: 13

What do the screens show for `CCOc1ccccc1N1C(=O)c2ccc(C(=O)O)cc2C1=O`?
CYP2C19 inh: -7; cytoskel mod: 1; CYP2C19 act: 1.1; CYP2C9 inh: -27; CYP2C9 activ: 1.3; E-sel TNF inh: 8

How did CC(C)[C@H](NC(=O)OCc1ccccc1)C(=O)OCC(=O)NC1CCCCC1 do in these assays?
CYP2C19 inh: 78*; cytoskel mod: -17; CYP2C19 act: 0.2; CYP2C9 inh: 81*; CYP2C9 activ: 0.2; E-sel TNF inh: 20

How did O=C(c1ccccc1F)N1CCN(c2cccc(C(F)(F)F)c2)CC1 do in these assays?
CYP2C19 inh: 91*; CYP2C19 act: 0.1; CYP2C9 inh: 63*; CYP2C9 activ: 0.4; E-sel TNF inh: -32

How did CCOC(=O)C1CSC2(CCC(c3ccccc3)CC2)N1 (stereo not drawn) do in these assays?
E-sel TNF inh: -5

Results for CCOC(=O)c1c(-c2ccc(C)o2)csc1NC(=O)COC(=O)c1cccs1 ?
cytoskel mod: 2; E-sel TNF inh: -5

What do the screens show for `O=C(Nc1ccc(F)cc1)C(c1ccccc1)N1CCN(C(=O)c2ccco2)CC1` (stereo not drawn)?
CYP2C19 inh: 22; cytoskel mod: -9; CYP2C19 act: 0.8; CYP2C9 inh: 71*; CYP2C9 activ: 0.3; E-sel TNF inh: 0

Results for COC(=O)C1=C(C)Nc2ncnn2C1c1ccc(OC(=O)c2ccccc2)cc1 (stereo not drawn) ?
CYP2C19 inh: 40; cytoskel mod: -43; CYP2C19 act: 0.6; CYP2C9 inh: -22; CYP2C9 activ: 1.2; E-sel TNF inh: 58

What do the screens show for `COc1ccc(C2=Nn3c(nnc3-c3ccco3)SC2)cc1OC`?
CYP2C19 inh: 37; cytoskel mod: 23; CYP2C19 act: 0.6; CYP2C9 inh: 57*; CYP2C9 activ: 0.4; E-sel TNF inh: 3

Results for CC(=O)Nc1ccc(NC(=O)c2ccc(-n3c(C)ccc3C)cc2)cc1 ?
E-sel TNF inh: -3

What do the screens show for `COc1ccc(NC(=S)NCCN2CCOCC2)c(OC)c1`?
cytoskel mod: 8

Results for Cc1noc(C)c1COC(=O)COc1cccc2c1OC(C)(C)C2 ?
CYP2C19 inh: 77*; cytoskel mod: 4; CYP2C19 act: 0.2; CYP2C9 inh: 68*; CYP2C9 activ: 0.3; E-sel TNF inh: 10

How did c1ccc2c(c1)nc(NC1CCCCC1)c1nncn12 do in these assays?
CYP2C19 inh: 10; cytoskel mod: 12; CYP2C19 act: 0.9; CYP2C9 inh: -2; CYP2C9 activ: 1

How did CCOC(=O)C1CCCN(c2nc(C)nc3c2oc2ccccc23)C1 (stereo not drawn) do in these assays?
CYP2C19 inh: 58*; cytoskel mod: 19; CYP2C19 act: 0.4; CYP2C9 inh: 52*; CYP2C9 activ: 0.5

What do the screens show for `Cc1nnc(N/N=C/c2cc(C)n(-c3ccc(F)cc3)c2C)n1N`?
E-sel TNF inh: 10

How did C#CCOCCOCCOCCNc1nc(N2CCN(C(=O)Cn3cc(CCO)nn3)CC2)nc(N2CCN(C(=O)[C@H](C(C)C)n3cc(CCO)nn3)CC2)n1 do in these assays?
E-sel TNF inh: -3

Results for Cc1ccc(-c2noc(CCC(=O)N(C)c3ccccc3C)n2)cc1 ?
CYP2C19 inh: 82*; cytoskel mod: -15; CYP2C19 act: 0.2; CYP2C9 inh: 94*; CYP2C9 activ: 0.1

Source: PubChem (several laboratories)
